The campaign covered roughly 48,000 compounds. About 13,000 (27%) showed an effect of 50% or more. This is one part of the list.
test system: Wolbachia pipientis; experiment: Anti-Wolbachia Cell-Based Screen; type: functional; design: scale not given: in the data most compounds retested in dose-response had high values; conditions: 5 µM

| Compound | Percent Effect |
| --- | --- |
| CN1C[C@]2(CC[C@@H](C(=O)O)CC2)Oc2ccccc2C1=O | 130.9% |
| COc1cccc(CN2CCC(Cc3cnc(CN(C)C)cn3)CC2)c1 | 111.9% |
| COCCN1CC(=O)c2sc(NC(C)C)nc2C1 | 130.5% |
| CC(=O)N1C[C@H]2CCCN(c3ncc(C)cn3)[C@H]2C1 | 4.198% |
| CO[C@H]1CCN(c2ncccn2)[C@H]1Cc1ccccc1 | 1.779% |
| Cn1ccnc1CN1CCC2(CC1)CC(Nc1ccccn1)CO2 (stereo unspecified) | -5.655% |
| O=C(CCc1ccc(-n2cnnn2)cc1)Nc1nncs1 | 117.3% |
| Cc1nc2[nH]cc(C(=O)N3CCCCC3c3ccc(F)cc3)c(=O)n2n1 (stereo unspecified) | -1.637% |
| CC(=O)NCc1nnn2c1CN(c1ncc(C)cn1)CCC2 | 101.7% |
| COC(=O)c1ccccc1C(=O)N(CCN(C)C)Cc1sccc1C | -10.61% |
| OC(CN(Cc1ccccc1)Cc1ccon1)c1ccco1 (stereo unspecified) | 27.39% |
| CN(C)CCN1CCC2(CCN(C(=O)c3cccc(F)c3)CC2)C1=O.O=C(O)C(F)(F)F | 96.95% |
| CCc1nc(CN(CC(N)=O)C(C)C)cs1 | -5.873% |
| CC(=O)N1CCC(NC2(Cc3cc(CC(C)C)on3)COC2)CC1 | 8.31% |
| O=C(NN1CCCc2ccccc21)c1c[nH]c(=O)[nH]1 | -8.796% |
| COc1ccc(Cl)cc1C(=O)N1C[C@@H](NC(=O)N(C)C)[C@H](C(C)C)C1 | 96.11% |
| COc1cccc(-c2ncc(CN3CC[C@H](CO)[C@@H](O)C3)s2)c1 | 10.62% |
| O=C(O)C(F)(F)F.O=C(c1cnccn1)N1C[C@@H]2CCN(c3cnccn3)C[C@@H]2C1 | 21.49% |
| CC(C)c1nnc2n1CCN(C(=O)c1ccc3cc[nH]c3c1)C2 | -4.188% |
| Cc1cc(C[S+]([O-])CC(=O)Nc2c(C)cccc2C)no1 (stereo unspecified) | 4.503% |
| CC(=O)N1CCC(c2nccnc2-c2ccc(C(=O)O)cc2)CC1 | 96% |
| Cc1ccc(CN2CCOC3(CCCN(c4cccc(F)c4)C3)C2)o1.O=C(O)C(F)(F)F.O=C(O)C(F)(F)F (stereo unspecified) | -11.31% |
| Cc1ccc(NC(=O)c2cc(S(=O)(=O)N3CCCCC3)c[nH]2)cc1F | 1.173% |
| Cc1cnn(CCNc2ncnc3c2CCN(CC2CCOC2)CC3)c1 (stereo unspecified) | 11.29% |

| Compound | Percent Effect |
| --- | --- |
| O=C(c1n[nH]c2c1CCC2)N1CCCC1c1nc(-c2ccccc2)no1 (stereo unspecified) | 8.692% |
| CN(Cc1csc(-c2cccs2)n1)Cc1cccnc1N | 16.69% |
| Cc1ccc(CNCc2cc(Br)c3c(c2)OCO3)cc1 | -32.56% |
| CCOc1ccc(C(=O)N2C[C@H]3CC[C@@H]2CN(C)C3)cc1OCC | -32.38% |
| COCC(=O)Nc1ccnc(OCCN(C)C)c1 | 5.238% |
| O=c1[nH]nc(CCCN2CCOCC2)n1-c1ccc(F)cc1F | 93.86% |
| CC(C)C(C(=O)N1CCCN(Cc2nccn2C)CC1)N1CCCC1 (stereo unspecified) | 74.16% |
| Cc1ccc(C(=O)Cc2c(Cl)nc3n(C)c(=O)n(C)c(=O)n23)cc1 | 91.64% |
| CCN1CC[C@@]2(C(=O)N(C)C)CCN(C(=O)Cc3ccccc3)CC[C@@H]12.O=C(O)C(F)(F)F | 0.7047% |
| CC(C)CC(CNC(=O)c1cccnc1Oc1cccnc1)N(C)C (stereo unspecified) | -29.76% |
| Cn1cnc2c1CCN(Cc1nc(-c3ccco3)no1)C2 | -0.7314% |
| CC(C)N1CCC(CC(=O)NCc2cc(O)ncn2)CC1 | -21.37% |
| CCOC(=O)[C@@H]1CN2CCNC[C@@H]2[C@H]1c1ccccc1 | 110.8% |
| Cc1nn(C)c(C)c1C1CCCN1C(=O)c1ccc2c(c1)OCCO2 (stereo unspecified) | 107.2% |
| COc1cccc(N2CCN(C(=O)[C@H](O)C3CCCCC3)CC2=O)c1 | -19.32% |
| CNC(=O)NC(=O)CSc1ccc2c(c1)CCC2 | -2.658% |
| O=C1CCC[C@]2(CN(S(=O)(=O)N3CCCCC3)C[C@H]2c2cccnc2)N1 | 175% |
| Cc1noc(C2CCCN(C(=O)c3scnc3Cl)C2)n1 (stereo unspecified) | 3.125% |
| CC(C)c1cc(C(=O)N2CCN(c3cccc(C(=O)O)c3)CC2)n(C)n1 | 1.445% |
| CCN(CC)S(=O)(=O)N1CCCC1CC(=O)c1cccs1 (stereo unspecified) | 1.947% |
| CC(C)(C)OCC1CN(CC2CC2)S(=O)(=O)c2cnccc2O1 (stereo unspecified) | 96.42% |
| CC1(C)OCC(CNC(=O)c2cnn(-c3cc(Cl)ccc3Cl)c2N)O1 (stereo unspecified) | -0.3036% |
| CCC1=NOC(CNCc2cnc(-c3ccccc3C)s2)C1 (stereo unspecified) | -1.087% |
| CSc1ccc(CN(C(=O)c2cc(C)[nH]c(=O)c2)C2CC2)cc1 | 12.75% |

| Compound | Percent Effect |
| --- | --- |
| COCCN1CCN(CC(=O)N(C)Cc2ccc(C)o2)CC1C (stereo unspecified) | 6.475% |
| Cc1nnc2n1CCN(CCOc1ccccc1)C2 | 2.68% |
| CSc1ccc(CNc2n[nH]c(C)n2)cc1 | 110% |
| O=C(c1ccc(C2CCCN2)s1)N1CCN(C(=O)N2CCOCC2)CC1 (stereo unspecified) | 14.1% |
| CN(Cc1nnc2ccccn12)C(=O)CCC1CCCC1 | -7.535% |
| CCC(=O)NCC(=O)NCC(C)(C)c1cccc(Br)c1 | 13.04% |
| CCOc1ccccc1N(C)C(=O)c1cscn1 | 11.28% |
| Cc1cccc(C(=O)N2CCN(S(C)(=O)=O)[C@@H]3CS(=O)(=O)C[C@@H]32)n1 | -7.495% |
| CC(C)c1noc(CN2CCN(C(=O)c3ccc(F)cc3)CC2)n1 | 109.7% |
| COCC(=O)N1CCN(S(=O)(=O)c2ccccc2)[C@@H](C(=O)OC)C1 | 2.651% |
| CC(C)C(C)(C#N)NC(=O)Cn1cc(C(N)=O)c(-c2ccccc2)n1 (stereo unspecified) | 12.8% |
| N#Cc1ccc(CNC2CCN(CCc3ccncc3)CC2)cc1 | -19.98% |
| O=C(NCc1ccco1)c1cccc(CN2CCCC2CO)c1 (stereo unspecified) | -23.86% |
| COc1cccc2c1OCC(NCc1cnn(-c3ccccc3)c1)C2 (stereo unspecified) | -6.454% |
| COc1ncccc1CN1CC[C@@]2(O)CCN(C(=O)C3CCC3)C[C@H]2C1 | 6.817% |
| O=C(C1CCOCC1)N1C[C@H]2C[C@H](OCc3ccccc3)C[C@H]2C1 | 85.95% |
| O=C(NCCNc1ncccn1)c1scnc1Cl | 2.928% |
| Cc1noc(CCCNS(=O)(=O)N2CCCC2c2ccco2)n1 (stereo unspecified) | -11.05% |
| CN(C)Cc1nnc(C2CCN(c3nccc(N)n3)CC2)n1C1CC1 | 9.294% |
| Cn1cc(CNc2cnn(CC3CCCO3)c2)c(-c2ccncc2)n1 (stereo unspecified) | 4.968% |
| CC(C)CN1CCCn2nc(CNC(=O)OCc3ccccc3)cc2C1 | 17.53% |
| Cc1ccccc1S(=O)(=O)Cc1nsc(N(C)C)n1 | -10.46% |
| COC(=O)c1cccc(C(=O)NCc2ccc3c(c2)CCCN3C)c1 | 93.26% |

Reference: ChEMBL document CHEMBL3988442, “University of Dundee, Small-Polar-MMV Screening Library” (2021)
